This is an account of results in PubChem BioAssay (NCATS).

Assay [1] can be described thus: qHTS of pediatric cancer cell lines to identify multiple opportunities for drug repurposing: Confirmatory screen for NB1643 cells (AID 1347109). Further: nearly all actives have a fitted effect of over 45% in size. The essentials: (§1)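 Cells (500-1,000/well) rested 5 h, then received compounds for 48 h; metabolically active cells were measured by CellTiter-Glo luminescence. Final concentrations spanned up to 46 µM (MIPE, 11-point) or 0.59 nM-46 µM (NPC, 8-point) in primary screens, 11-point in follow-ups.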

Assay [2] is described as follows: qHTS of pediatric cancer cell lines to identify multiple opportunities for drug repurposing: Confirmatory screen for A673 cells (AID 1347110).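 Further: cells exposed to compound for 48 h before the viability read; nearly all actives have a fitted effect of over 65% in size.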 The method, boiled down:
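qHTS titration format: primary MIPE 0.78 nM-46 µM (11 pts), NPC 0.59 nM-46 µM; confirmation 11 pts. 48 h, CTG luminescence.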

Assay [3] can be described thus: qHTS of pediatric cancer cell lines to identify multiple opportunities for drug repurposing: Confirmatory screen for SK-N-MC cells (AID 1347111).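 Further: cells exposed to compound for 48 h before the readout; nearly all actives have a fitted effect of over 70% in size.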 The method, boiled down: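 Seed 500-1,000 cells/well; rest 5 h at 37 degrees C. Pin-transfer compounds, 11-point titration. Incubate 48 h. Add CellTiter-Glo, 15 min RT, read luminescence.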
A short description of assay [4]: qHTS of pediatric cancer cell lines to identify multiple opportunities for drug repurposing: Confirmatory screen for BT-12 cells (AID 1347112). Further: nearly all actives have a fitted effect of over 55% in size. The method, boiled down:
as §1

A short description of assay [5]: qHTS of pediatric cancer cell lines to identify multiple opportunities for drug repurposing: Primary screen for MG 63 (6-TG R) cells (AID 1347105). Further: nearly all actives have a fitted effect of over 50% in size. The method, boiled down:
(§2)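 Plated cells (500-1,000 per well, growth media) were allowed to settle for 5 hours, treated with compound dilutions for 48 hours, then lysed with CellTiter-Glo for 15 min at room temperature before luminescence reading.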

A short description of assay [6]: qHTS of pediatric cancer cell lines to identify multiple opportunities for drug repurposing: Primary screen for control Hh wild type fibroblast cells (AID 1347106). Further: nearly all actives have a fitted effect of over 55% in size. The essentials: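 Cells (500-1,000/well) in growth media were settled 5 h at 37 degrees C, then given compounds for 48 h. Viability was read as CellTiter-Glo luminescence. Primary runs used MIPE at 11 points (0.78 nM-46 µM) and NPC at 8 points (0.59 nM-46 µM); follow-ups used 11 points.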

The nature of assay [7]: qHTS of pediatric cancer cell lines to identify multiple opportunities for drug repurposing: Primary screen for Rh30 cells (AID 1347107). Further: nearly all actives have a fitted effect of over 75% in size. The essentials: as §1
A short description of assay [8]: qHTS of pediatric cancer cell lines to identify multiple opportunities for drug repurposing: Primary screen for Rh41 cells (AID 1347108). Further: nearly all actives have a fitted effect of over 70% in size. The method, boiled down:
as §2

The nature of assay [9]: qHTS of pediatric cancer cell lines to identify multiple opportunities for drug repurposing: Confirmatory screen for LAN-5 cells (AID 1347113). Further: nearly all actives have a fitted effect of over 65% in size. The method, boiled down: as §1
Assay [10] can be described thus: qHTS of pediatric cancer cell lines to identify multiple opportunities for drug repurposing: Confirmatory screen for DAOY cells (AID 1347114). Further: nearly all actives have a fitted effect of over 65% in size. The essentials:
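Viability measured as metabolically active cells via CellTiter-Glo luminescence following 48 hours of compound exposure, 11-point dilutions in confirmatory testing. 500-1,000 cells/well plated 5 hours before dosing; controls were DMSO and 2.3 µM bortezomib.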

Inconclusive results are not listed. Calls of active or inactive are those of the source. The call rests on the fitted dose curve; in most records, active means well fitted curve in the direction sought with a large enough effect; inconclusive means small, poorly fitted or top-dose-only effect, or another doubt; inactive means no such curve, though single readings can be large; an effect the other way counts as inactive or inconclusive.
Potency means the concentration at half of the fitted maximal effect.

As for `Cc1ccc(NC(=O)C2(c3ccc4c(c3)OC(F)(F)O4)CC2)nc1-c1cccc(C(=O)O)c1`, the Potency result in [1], in assay [2] and in assay [3] was “inactive” in each case. In addition, the Potency in [4] is 10.4 µM (active).

Take `CN1CCN(Cc2ccc(NC(=O)Nc3ccc(Oc4cc(NC(=O)C5CC5)ncn4)cc3)cc2C(F)(F)F)CC1`: the Potency in assay [5] was 1.87 µM (active); in [6], 8.33 µM (active); in assay [7] it was 20.9 µM (active); in [8] it was 0.469 µM (active); in assay [1], 1.85 µM (active); in assay [2] it was 0.131 µM (active). Moreover, the Potency is 0.131 µM (active) in assay [3], 0.465 µM (active) in assay [4], 1.04 µM (active) in assay [9] and 0.522 µM (active) in [10].

`COC(=O)[C@]12CCC(C)(C)C[C@@H]1[C@@H]1C(=O)C=C3[C@@]4(C)C=C(C#N)C(=O)C(C)(C)[C@@H]4CC[C@@]3(C)[C@]1(C)CC2`: the Potency in [5] was 0.743 µM (active); in [6], 5.9 µM (active); in assay [7], 1.48 µM (active); in assay [8], 1.18 µM (active); in assay [1] it was 3.29 µM (active); in assay [2], 1.65 µM (active). Besides, the Potency in [3] was 3.69 µM (active); in assay [4], 7.37 µM (active); in [9], 2.61 µM (active); in [10], 2.33 µM (active).

For the molecule `CC=CC1=C(C(=O)O)N2C(=O)[C@H](NC(=O)[C@H](N)c3ccc(O)cc3)[C@@H]2SC1`, the Potency result in assay [5], in [6], in [7], in assay [8], in [1] and in assay [4] was “inactive” each time. For the same molecule, the Potency entry in assay [9] and in [10] was “inactive” in each case.

For the molecule `O=c1[nH]nc(Sc2ncc([N+](=O)[O-])s2)n1-c1ccc2c(c1)OCCO2`, the Potency was 5.9 µM (active) in assay [5]; 14.8 µM (active) in [6]; 10.5 µM (active) in assay [7]; 6.62 µM (active) in assay [8]; 7.37 µM (active) in assay [1]; 9.27 µM (active) in [2]. Also, the Potency was 5.85 µM (active) in assay [3], 9.27 µM (active) in assay [4], 7.37 µM (active) in assay [9] and 23.3 µM (active) in assay [10].

With `Nc1ncnc2c1c(-c1cnc3[nH]ccc3c1)nn2C1CCCC1`, the Potency in [5] is 0.118 µM (active); in [6], 1.32 µM (active); in assay [7], 2.09 µM (active); in assay [8] it was 0.935 µM (active); in assay [1], 8.27 µM (active); in assay [2] it was 3.69 µM (active). In addition, the results for the Potency in [3], in assay [4] and in [9] were 1.65 µM (active), 3.69 µM (active) and 1.47 µM (active), respectively.

On to `CNC(=O)c1ccc(N2C(=S)N(c3cnc(C#N)c(C(F)(F)F)c3)C(=O)C23CCC3)cc1F`, for which the Potency in assay [5] was 2.35 µM (active); in assay [6] it was 3.72 µM (active); in assay [7], 1.66 µM (active); in assay [8], 1.48 µM (active). In addition, the Potency entry in [1], in assay [2], in assay [3], in assay [4], in assay [9] and in assay [10] was “inactive” throughout.

On to `COc1cc2c(NC3CCN(C(C)C)CC3)nc(C3CCCCC3)nc2cc1OCCCN1CCCC1`, for which the Potency is 23.5 µM (active) in assay [5]; 20.9 µM (active) in assay [6]; 18.7 µM (active) in assay [7]; 11.8 µM (active) in assay [8]; 23.3 µM (active) in assay [1]; 18.5 µM (active) in assay [2]. In addition, the values for the Potency in assay [3] and in assay [10] were 4.14 µM (active) and 9.27 µM (active), respectively.

`Nc1ccccc1NC(=O)c1ccc(CNC(=O)OCc2cccnc2)cc1`: the Potency is 4.69 µM (active) in assay [5]; 20.9 µM (active) in assay [6]; 18.7 µM (active) in assay [7]; 3.72 µM (active) in assay [8]; 2.14 µM (active) in [1]; 13.5 µM (active) in assay [2]. The Potency in assay [3] was 0.302 µM (active); in [9], 2.69 µM (active); in [10] it was 1.91 µM (active).

Take `CC1(C)CCC(c2ccc(Cl)cc2)=C(CN2CCN(c3ccc(C(=O)NS(=O)(=O)c4ccc(N[C@H](CCN5CCOCC5)CSc5ccccc5)c(S(=O)(=O)C(F)(F)F)c4)cc3)CC2)C1`: the Potency in assay [5] was 9.35 µM (active); in assay [7], 9.35 µM (active); in [8], 5.9 µM (active); in assay [2], 8.27 µM (active); in assay [10], 9.27 µM (active). The Potency entry in assay [6], in [1], in assay [4] and in assay [9] was “inactive” throughout.

Turning to `CC1(C)OC2=C(C(=O)c3ccccc3C2=O)[C@H](NCc2ccccc2)[C@H]1O`, the Potency was 9.35 µM (active) in assay [5]; 23.5 µM (active) in assay [6]; 5.9 µM (active) in [7]; 7.43 µM (active) in assay [8]; 7.37 µM (active) in [1]; 2.93 µM (active) in assay [2]. Further, the Potency in assay [3] was 5.22 µM (active); in [4], 20.8 µM (active); in assay [9], 7.37 µM (active); in [10], 8.27 µM (active).

Consider `NC(=O)Nc1cc(-c2cccc(F)c2)sc1C(=O)N[C@H]1CCCNC1`, for which the Potency in assay [5] was 7.43 µM (active); in [7], 0.833 µM (active); in assay [8] it was 1.87 µM (active); in assay [1], 0.928 µM (active); in assay [2] it was 1.85 µM (active); in assay [3] it was 0.414 µM (active). Moreover, the Potency is 0.827 µM (active) in [9] and 2.33 µM (active) in assay [10]. Also, the Potency result in [6] and in [4] was “inactive” throughout.

In the case of `CCn1cc(-c2ccnc3[nH]c(-c4cccc(CN(C)C)c4)cc23)c(-c2ccc(NC(=O)N(C)C)cc2)n1`, the Potency is 4.69 µM (active) in assay [5]; 20.9 µM (active) in assay [6]; 14.8 µM (active) in assay [7]; 5.9 µM (active) in [8]; 3.69 µM (active) in assay [1]; 1.85 µM (active) in assay [2]. Also, the Potency in [3] is 0.0657 µM (active); in assay [9] it was 6.57 µM (active); in assay [10], 18.5 µM (active).

Regarding `CC(NCc1ccc2c(c1)nc(NC(=O)c1ccc(-c3cn[nH]c3)s1)n2CC(C)(C)O)C(C)(C)C` (centres undefined), the Potency in assay [5] is 2.35 µM (active); in [6], 2.35 µM (active); in [7] it was 14.8 µM (active); in assay [8], 0.743 µM (active); in assay [1], 0.293 µM (active); in assay [2] it was 0.827 µM (active). Also, the values for the Potency in [4] and in assay [10] were 0.928 µM (active) and 1.47 µM (active), respectively.
